Measured values taken from ChEMBL document CHEMBL3988442, “University of Dundee, Small-Polar-MMV Screening Library” (2021).
Among all 69,000 compounds or so, about 950 (1.4%) showed an effect of 50% or more. The sample holds strong results, similar compounds and a random draw of the others, so the mix is not that of the screen.

tested on: Mycobacterium tuberculosis; test: Cornell M. t heat shock assay; format: functional, organism-based; set-up: dose or concentration left out as unconfirmed; further: in the data most compounds retested in dose-response had high values

Row | SMILES | Percent Effect
1 | CCN(CC)S(=O)(=O)CC(=O)N1CCc2ccc(F)cc21 | -19.64%
2 | COc1ccc(NC(=O)Cn2nc(C)c(C(C)=O)c2C)cc1 | 105.6%
3 | COc1cccc(C(NCc2ccc(SC)cc2)c2nccn2C)c1 (stereo not given) | 112.8%
4 | N#Cc1cccc(CN2C(=O)C3(CCNCC3)Nc3ccccc32)c1 | -29.61%
5 | Cl.c1nnc(Nc2cncc(C3CCCN3)n2)s1 (stereo not given) | 104.6%
6 | CC(=O)c1cc(CN2C[C@H]3CC[C@@H]2CN(S(C)(=O)=O)C3)cs1 | 74.41%
7 | CCC(N)C(=O)N1CCC(OCc2ccc(Cl)c(Cl)c2)CC1.Cl (stereo not given) | 20.26%
8 | Cc1cccc(CN2CCc3nnc(CO)n3CC2)n1.O=C(O)C(F)(F)F | -11.61%
9 | O=C(NC1CC1)c1cn(C2CCN(c3cc(C4CC4)ncn3)CC2)nn1 | 61.79%
10 | Cc1cc(CN2CCC(CNC(=O)c3nccc4ccccc34)C2)[nH]n1 (stereo not given) | 59.25%
11 | CC(c1cccc(-c2ncccc2F)c1)N(C)C (stereo not given) | 76.79%
12 | COc1ccc(CNC(=O)Cn2ccc3sccc3c2=O)cc1 | -0.6252%
13 | CCC1=N[C@@]2(CC[C@@H]3CN(Cc4cccc(Cl)c4)C[C@@H]32)C(=O)N1C.O=C(O)C(F)(F)F | 32.88%
14 | Fc1ccc(CN2C[C@@H]3OCCN(CC4CCCO4)[C@@H]3C2)cc1.O=C(O)C(F)(F)F.O=C(O)C(F)(F)F (stereo not given in full) | -48.55%
15 | O=C(O)C(F)(F)F.O=C(c1cccs1)N1C[C@@H]2OCCN(CC3CCCO3)[C@@H]2C1 (stereo not given in full) | -25.16%
16 | COCCN1CCc2c(CNC(=O)c3nccn3C)cncc2C1.Cl.Cl.Cl | 7.945%
17 | COCCN(C(=O)c1ccccn1)c1nc2c(s1)CCc1c-2cnn1C | 15.96%
18 | CC(CCSc1ccccc1)N1CCN(C(=O)c2ccccc2O)CC1 (stereo not given) | 35.88%
19 | Cc1cnn(CC2CCCCN2Cc2nc(N)c3ccccc3n2)c1 (stereo not given) | 92.62%
20 | CNc1oc(-c2ccc(S(=O)(=O)N(C)C)o2)nc1C#N | -18.56%
21 | Cc1cc(F)ccc1-c1ccccc1CC1CNCCNC1=O.Cl (stereo not given) | 10.68%
22 | COc1ccccc1OCCNCCn1cccn1 | -4.408%
23 | CCN1CCC2(CCN(Cc3ccc(OC)cc3)CC2)C1=O.O=C(O)C(F)(F)F | -24.62%

Row | SMILES | Percent Effect
24 | Cc1nc(Nc2cnccn2)cc(C2CCCN2)n1.Cl (stereo not given) | -30.38%
25 | CN1CCN(S(=O)(=O)c2ncn(C)c2Cl)CC1 | -34.66%
26 | CCCC(=O)Nc1ccc2c(c1)C1(CCOCC1)CN2CCOC.O=C(O)C(F)(F)F | 15.62%
27 | CCOc1ccccc1CNC(=O)Cn1ccc2c(C)nn(C)c2c1=O | 9.293%
28 | Cc1nc2cc(O)nn2c(C)c1CCC(=O)NCCCC(C)C | -0.01064%
29 | Cc1ccsc1CN(Cc1cccnc1)C1CC(C)(C)NC(C)(C)C1.O=C(O)CC(O)(CC(=O)O)C(=O)O | -32.2%
30 | Cc1nc(C)n(CC2CCCN2Cc2nc3ccccc3n2C)n1 (stereo not given) | -5.876%
31 | CCn1ncc2c1CN(CCc1cccc(Cl)c1)CC2COC.O=C(O)C(F)(F)F.O=C(O)C(F)(F)F (stereo not given) | -10.95%
32 | c1coc(-c2nc(CNCCn3cccn3)cs2)c1 | -1.03%
33 | CN(C)Cc1ccc(C(=O)N2CCCC(COc3ccc(F)cc3)C2)o1 (stereo not given) | 1.225%
34 | Fc1ccc(OCc2nnc([C@H]3CCN(Cc4ccncc4)C3)o2)cc1 | 43.75%
35 | COC(=O)N1CCC(Nc2cccc(F)c2C(C)=O)CC1 | 5.265%
36 | Cn1cc(C2CC(=O)NC23CCN(C(=O)Cc2ccccn2)CC3)cn1.O=C(O)C(F)(F)F (stereo not given) | -20.75%
37 | Cn1cc(CN2C[C@@H]3COC[C@]3(C(=O)NCCc3ccccc3)C2)cn1.O=C(O)C(F)(F)F | -18.43%
38 | O=C(O)C(F)(F)F.c1ccc(N2CCCC3(CCN(Cc4ccsc4)C3)C2)nc1 (stereo not given) | -1.694%
39 | Cc1ccc(Oc2c(F)cccc2OC[C@@H](N)CC(C)C)cc1 | 104.6%
40 | c1cnc(-c2nc(CNCCn3cccn3)cs2)nc1 | -0.9429%
41 | CN1CCc2nc(C3CCCN(C(=O)CC4CCCCC4)C3)ncc2C1 (stereo not given) | -14.45%
42 | CCc1nnc2n1CC(CNCc1nc(C)c(C)o1)CC2 (stereo not given) | -15.23%
43 | Cc1cc(-c2cnn(CCNC(=O)c3cnn(C)c3)c2C2CC2)on1 | -6.591%
44 | Cn1nccc1C(=O)N1CCC2(CC1)COC(COc1ccccn1)C2.O=C(O)C(F)(F)F (stereo not given) | -4.012%
45 | COC1COC2(CCN(CC3CC3)CC2)C1.O=C(O)C(F)(F)F (stereo not given) | -5.009%
